Here are results for ten compounds from the supplement of paper PMC8007513.

Where a name gives a salt, the structure may show the parent alone. ± gives the standard error. Among all 1,300 compounds or so, about 130 (10%) showed an effect of 50% or more. The sample as a whole holds a higher share of strong results than the screen did.

In this assay the test system is Trichoderma virens ATCC 9645. The experiment in a line: growth yield (OD600) with compound + IPBC relative to untreated control; higher = less growth inhibition. The conditions noted are these: compound concentration: 100 uM, IPBC concentration: 200 ng/ml. A digest of the protocol: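 Trichoderma virens ATCC 9645 spores at 15,000 spores ml^−1 in potato dextrose broth were exposed in 96-well plates to library compounds at 100 μM final, with or without a biocide at 200 ng ml^−1. After growth at 30 °C, OD600 was read at 40 h and 72 h. Values are growth relative to the control without either agent, averaged over duplicate screens.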

For `CC(N)C12CC3CC(CC(C3)C1)C2` (stereo not given) [Rimantadine Hydrochloride] + CCCCNC(=O)OCC#CI [3-iodo-2-propynyl butylcarbamate (IPBC)], the growth yield was determined as 82.76 ± 0.16% (40 h) and 89.04 ± 0.1% (72 h).
For `C=C1CC[C@@]2(O)[C@H]3Cc4ccc(O)c5c4[C@@]2(CCN3CC2CC2)[C@H]1O5` [Nalmefene hydrochloride] + CCCCNC(=O)OCC#CI [3-iodo-2-propynyl butylcarbamate (IPBC)] the same measures were 104 ± 15% and 103 ± 8.3%.
On the same counts, the results for `C[C@H](Cc1cc2c(c(C(N)=O)c1)N(CCCO)CC2)NCCOc1ccccc1OCC(F)(F)F` [Silodosin] + CCCCNC(=O)OCC#CI [3-iodo-2-propynyl butylcarbamate (IPBC)] are 87 ± 1.3% and 92.6 ± 0.94%.
Turning to `CC[C@]12CCCN3CCc4c(n(c5ccccc45)[C@@](O)(C(=O)OC)C1)[C@@H]32` [Vincamine] + CCCCNC(=O)OCC#CI [3-iodo-2-propynyl butylcarbamate (IPBC)], the growth yield runs as follows: (40 h) 86.2 ± 1.4%; (72 h) 91 ± 1.7%.
In the case of `O=C(O)c1cc(-c2ccc(F)cc2F)ccc1O` [Diflunisal] + CCCCNC(=O)OCC#CI [3-iodo-2-propynyl butylcarbamate (IPBC)], the growth yield (40 h) amounted to 57.8 ± 1.6% and the growth yield (72 h) came to 80.65 ± 0.32%.
As for `CN(C)[C@@H]1C(O)=C(C(N)=O)C(=O)[C@@]2(O)C(O)=C3C(=O)c4c(O)ccc(Cl)c4[C@@](C)(O)[C@H]3C[C@@H]12` [Chlortetracycline hydrochloride] + CCCCNC(=O)OCC#CI [3-iodo-2-propynyl butylcarbamate (IPBC)], the growth yield came out at 77.2 ± 0.64% (40 h) and 84.3 ± 2.1% (72 h).
`C[N+]1(C)CCOC(O)(c2ccc(-c3ccc(C4(O)C[N+](C)(C)CCO4)cc3)cc2)C1` (stereo not given) [Hemicholinium bromide] + CCCCNC(=O)OCC#CI [3-iodo-2-propynyl butylcarbamate (IPBC)]: the growth yield (40 h) came to 19.1 ± 0.64% and the growth yield (72 h) was determined as 69.4 ± 1.5%.
On the same counts, the results for `CC(=O)S[C@@H]1CC2=CC(=O)CC[C@]2(C)[C@H]2CC[C@@]3(C)[C@@H](CC[C@@]34CCC(=O)O4)[C@H]12` [Spironolactone] + CCCCNC(=O)OCC#CI [3-iodo-2-propynyl butylcarbamate (IPBC)] are 85.3 ± 9.1% and 91.1 ± 7%.
`CN(C)CCc1c[nH]c2ccc(C[C@H]3COC(=O)N3)cc12` [Zolmitriptan] + CCCCNC(=O)OCC#CI [3-iodo-2-propynyl butylcarbamate (IPBC)]: the growth yield is, setting by setting: (40 h) 93.2 ± 4%; (72 h) 96.3 ± 4%.
On the same counts, the results for `C=C(C)[C@@H]1[C@H]2OC(=O)[C@@H]1[C@]1(O)C[C@H]3O[C@]34C(=O)O[C@H]2[C@]14C` [Picrotoxinin] + CCCCNC(=O)OCC#CI [3-iodo-2-propynyl butylcarbamate (IPBC)] are 96.3 ± 11% and 97.1 ± 8.2%.
